The test system of assay [1] is XIP peptide (Xip251-270) binding. The assay is described as follows: XIP fragment 251-270 binding compounds – biochemical, small-molecule microarray, fluorescence 635/667 nm, 0.1 µg/mL protein, primary screen (AID 1182). Particulars: fluorescent protein binding, 635 nm, higher = more signal, called active from +8 up or from −8 down.
The test system of the next assay is XIP peptide (Xip251-270). The assay is described as follows: compounds binding XIP fragment 251-270 – biochemical, small-molecule microarray, fluorescence 635/667 nm, 0.5 µg/mL protein, primary screen (AID 1183). To be noted: fluorescence 635 nm, higher = more signal.
Assay [2] in a line: blood-stage malaria parasite viability loss – strain 3D7, DAPI fluorescence, 100 nL, primary screen (AID 1184).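 Further: parasites grown inside human red blood cells in medium with human serum.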 To be noted: P. falciparum 3D7 growth, 3 d, higher = more signal.
In assay [3] the target is Homeobox protein Hox-A13 (Mus musculus) (UniProt Q62424). The assay is described as follows: disruptors of Hoxa13 oligonucleotide interaction – biochemical, fluorescence polarization, labeled oligonucleotide, primary screen (AID 1185). Particulars: Hoxa13:DNA binding, 15 min, higher = more signal, called active from +8 up or from −8 down.
Chain of Homeobox protein Hox-A13 (Mus musculus) (Q62424 whole entry, looked up): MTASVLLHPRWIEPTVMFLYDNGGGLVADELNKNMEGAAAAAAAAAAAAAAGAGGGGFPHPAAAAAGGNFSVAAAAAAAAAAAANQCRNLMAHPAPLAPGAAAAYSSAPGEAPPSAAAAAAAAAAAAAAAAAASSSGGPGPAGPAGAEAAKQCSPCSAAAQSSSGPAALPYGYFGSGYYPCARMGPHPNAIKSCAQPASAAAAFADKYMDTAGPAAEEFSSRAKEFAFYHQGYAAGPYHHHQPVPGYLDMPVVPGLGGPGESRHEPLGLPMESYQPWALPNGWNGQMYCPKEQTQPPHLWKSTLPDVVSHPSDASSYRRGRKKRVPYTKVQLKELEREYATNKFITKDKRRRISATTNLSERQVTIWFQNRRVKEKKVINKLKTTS
Assay [4] can be described thus: blockers of DNA damage checkpoint Chk1 activation – imaging, HeLa, hydroxyurea, phospho-Chk1 antibody, percent positive cells, primary screen (AID 1186). Particulars: hydroxyurea-induced phospho-Chk1 immunofluorescence imaging, higher = more signal.
Assay [5] can be described thus: blockers of DNA damage checkpoint Chk1 activation – imaging, HeLa, hydroxyurea, phospho-Chk1 nuclear intensity, primary screen (AID 1187). Particulars: hydroxyurea-induced phospho-Chk1 immunofluorescence imaging, higher = more signal.

The source made the active and inactive calls. Unless noted, how the calls were made is not given here.

As for `C=C(CCCC)/C(=C/C[C@@H](OC(C)=O)c1ccccc1OCCO)c1cnc2ccccc2c1`, the composite z-score in assay [1] was -0.475 (inactive); in the assay on XIP peptide (Xip251-270), 0.234. Moreover, the z-score in assay [2] is -3.01; in assay [3], -5.06 (inactive); in assay [4], 1.11 (inactive); in assay [5], 0.212 (inactive).

In the case of `COc1ccc(C(O)C2C=CC3C(=O)NC(=O)C3N2Nc2ccccn2)c2ccccc12` (configuration not stated), the composite z-score in assay [1] is 0.123 (inactive); in the assay with XIP peptide (Xip251-270), -0.034. For the same molecule, the z-score was 0.8 in assay [2], -1.97 (inactive) in assay [3], 0.141 (inactive) in assay [4] and -0.22 (inactive) in assay [5].

`COc1cc2c(cc1OC)CN(C(=O)[C@@H]1[C@H]3C(=O)O[C@H](c4ccccc4)[C@H](c4ccccc4)N3[C@H](c3ccc(O)cc3)[C@@]13C(=O)Nc1ccc(C#CC4(O)CCCCCC4)cc13)CC2`: the composite z-score in assay [1] is 0.479 (inactive); in the assay on XIP peptide (Xip251-270), 0.774. Moreover, the z-score in assay [2] was -0.489; in assay [3] it was -1.53 (inactive); in assay [4] it was 0.263 (inactive); in assay [5], 0.812 (inactive).

Take `O=C1OCCC/C=C\[C@H]2OC34C=CCN(c5ccc6ccccc6c5)C(=O)[C@H]3N(CCCCCCO)C(=O)[C@@H]4C12` (some centres not stated): the composite z-score in assay [1] is 0.346 (inactive); in the assay on XIP peptide (Xip251-270), 0.0339. Also, the z-score was -0.577 in assay [2], -5.08 (inactive) in assay [3], -0.833 (inactive) in assay [4] and -0.428 (inactive) in assay [5].

Regarding `CC(C)N1C(=O)c2ccccc2[C@](C)(C(=O)NCc2ccccc2)[C@@H]1c1ccc(CO)cc1`, the composite z-score in assay [1] is -0.534 (inactive); in the assay with XIP peptide (Xip251-270), 0.48. Besides, the z-score in assay [2] is -0.771; in assay [3] it was -1.51 (inactive); in assay [4], 0.0268 (inactive); in assay [5], 0.0578 (inactive).

In the case of `O=C1O[C@@H](c2ccccc2)[C@@H](c2ccccc2)N2[C@@H](c3ccccc3OCCO)[C@]3(C(=O)Nc4ccc(C#CC5=CCCCC5)cc43)[C@@H](C(=O)Nc3nc4ccccc4s3)[C@H]12`, the composite z-score in assay [1] was 0.705 (inactive); in the assay on XIP peptide (Xip251-270) it was 0.824. Further, the z-score in assay [2] was -2.09; in assay [3], -12.1 (active); in assay [4], -0.183 (inactive); in assay [5] it was -0.161 (inactive).

On to `O=C1OCCC/C=C\[C@H]2OC34C=CCN(Cn5nnc6ccccc65)C(=O)[C@H]3N(CCO)C(=O)[C@@H]4C12` (some centres not stated), for which the composite z-score in assay [1] is -0.0143 (inactive); with XIP peptide (Xip251-270) it was 0.96. The z-score is -1.18 in assay [2], -4.72 (inactive) in assay [3], 0.0428 (inactive) in assay [4] and 0.371 (inactive) in assay [5].

As for `COC(=O)c1c(CC[C@@H](CO)NC(=O)N[C@@H](C)Cn2cc(C3(O)CCCCC3)nn2)oc(C(C)=O)c1C(=O)OC`, the composite z-score is 0.946 (inactive) in assay [1] and 0.836 in the assay on XIP peptide (Xip251-270). In addition, the z-score in assay [2] was -2.45; in assay [3], -3.05 (inactive); in assay [4], 0.0032 (inactive); in assay [5], 0.715 (inactive).

For `COC(=O)[C@@]1(Cc2ccc(F)cc2)[C@H]2c3cc(C(=O)N(C)C)n(Cc4nc5ccccc5[nH]4)c3C[C@H]2CN1C(=O)c1ccccc1`, the values for the composite z-score (in assay [1]; in the assay with XIP peptide (Xip251-270)) were 0.642 (inactive) and 0.817, respectively. In addition, the z-score in assay [2] was -0.593; in assay [3], -3.68 (inactive); in assay [4], -0.11 (inactive); in assay [5], -0.0626 (inactive).

As for `C=CCNC(=O)[C@H]1[C@@H]2C(=O)O[C@@H](c3ccccc3)[C@@H](c3ccccc3)N2[C@@H](c2ccc(OCCO)cc2)[C@]12C(=O)Nc1ccc(C#CC3=CCCCC3)cc12`, the composite z-score was 0.116 (inactive) in assay [1] and 0.731 in the assay with XIP peptide (Xip251-270). For the same molecule, the z-score in assay [2] was -1.19; in assay [3], 3.25 (inactive); in assay [4], 0.151 (inactive); in assay [5] it was 0.359 (inactive).

Take `[N-]=[N+]=NCc1ccccc1C[C@]1(C(=O)N2CCOCC2)N=C(c2ccc(OCCCO)cc2)O[C@H]1c1ccccc1N=[N+]=[N-]`: the figures for the composite z-score (in assay [1]; in the assay with XIP peptide (Xip251-270)) were 0.141 (inactive) and 0.229, respectively. For the same molecule, the z-score in assay [2] was -2.6; in assay [3], -2.96 (inactive); in assay [4], -0.551 (inactive); in assay [5], -0.635 (inactive).

On to `COC(=O)[C@@]1(Cc2ccccc2)[C@H]2c3cc(C(=O)N4CCCC4)n(Cc4nc5ccccc5[nH]4)c3C[C@H]2CN1C(=O)c1ccccc1`, for which the composite z-score is 1.33 (inactive) in assay [1] and 0.213 in the assay on XIP peptide (Xip251-270). The z-score was -1.65 in assay [2], -3.97 (inactive) in assay [3], -1.01 (inactive) in assay [4] and -0.881 (inactive) in assay [5].

`O=C1[C@H]2C=C(Br)[C@H](C[C@@H]2c2ccccc2)[C@@]12CO2`: the composite z-score in assay [1] was 0.122 (inactive); with XIP peptide (Xip251-270) it was 0.31. For the same molecule, the z-score in assay [2] was -0.391; in assay [3], -1.29 (inactive); in assay [4], -0.155 (inactive); in assay [5] it was -0.0519 (inactive).

As to `C=CC[C@@]1(C(=O)NCc2ccccc2)N=C(c2ccc(OCCCO)cc2)O[C@@H]1c1ccccc1N=[N+]=[N-]`, the figures for the composite z-score (in assay [1]; in the assay with XIP peptide (Xip251-270)) were 0.0885 (inactive) and 0.764, respectively. Also, the z-score in assay [2] was -1.92; in assay [3] it was -1.72 (inactive); in assay [4] it was -0.334 (inactive); in assay [5], -0.183 (inactive).

As for `C#CCN(Cc1ccccc1Br)C(/C=C/c1ccccc1)CO` (configuration not stated), the values for the composite z-score (in assay [1]; with XIP peptide (Xip251-270)) were 1.09 (inactive) and -0.318, respectively. In addition, the z-score is -1.02 in assay [2], -6.39 (inactive) in assay [3], -0.348 (inactive) in assay [4] and -0.323 (inactive) in assay [5].

Consider `COCCOC(=O)N1C(=O)[C@@]2(c3cc(C#CC4(O)CCCCCC4)ccc31)[C@H](c1ccc(O)cc1)N1[C@H](c3ccccc3)[C@H](c3ccccc3)OC(=O)[C@H]1[C@@H]2C(=O)Nc1nc2ccccc2s1`, for which the composite z-score is 1.18 (inactive) in assay [1] and 0.708 in the assay on XIP peptide (Xip251-270). Moreover, the z-score in assay [2] was -0.326; in assay [3], -1.3 (inactive); in assay [4], 0.227 (inactive); in assay [5] it was 0.428 (inactive).

Take `COc1ccc(C(O)C2C=CC3C(=O)N(c4ccccc4)C(=O)C3N2Nc2ccccc2F)cc1OCc1ccccc1` (configuration not stated): the composite z-score in assay [1] was 1.26 (inactive); in the assay with XIP peptide (Xip251-270), 0.698. The z-score in assay [2] was -0.193; in assay [3], -0.0495 (inactive); in assay [4], -0.75 (inactive); in assay [5] it was -1.22 (inactive).
